Among the data in PubChem BioAssay (NCI) are growth values, retold here.

The panel holds about 83,000 compounds, 20% with a hit somewhere; the sample as a whole holds those more often.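 Each cell line was grown in a 96-well plate and treated with one concentration of compound for 48 hours. Values below 10 were considered active.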 A number with no mark means an inactive call. Active and inactive are the calls of the source.

Some test systems named below: NCI-H23 lung; NCI-H226 lung; NCI-H322M lung; HOP-62 NSCLC; NCI-H460 lung; HOP-92 NSCLC; NCI-H522 lung; A549/ATCC NSCLC; 786-0 renal; COLO 205 colon.
Common to all, as to assay: NCI-60 one-dose screen, 48 h (100 = growth as untreated, 0 = no growth, -100 = all killed)
Common to all, as to details: 10 µM

As to `Cc1ccc(C(=O)CSc2nnc(-c3c[nH]c4ccccc34)n2-c2ccccc2)cc1`, the growth in the test on NCI-H23 lung was 17.3%; in the test with NCI-H226 lung it was -41.3% (active); in the test on NCI-H322M lung, 74.9%; with HOP-62 NSCLC, 7.8% (active); with NCI-H460 lung it was 29.3%; in the test on HOP-92 NSCLC, -7.56% (active). Also, the growth with NCI-H522 lung was 1.43% (active); with A549/ATCC NSCLC, 53.3%; in the test on 786-0 renal, -35.4% (active); in the test on COLO 205 colon it was 75%.

For `COc1ccc(C(=O)Nc2sc3c(c2C#N)CCC(=O)C3)cc1C(F)(F)F`, the growth with NCI-H23 lung was -13.7% (active); in the test with NCI-H226 lung it was 6.58% (active); with NCI-H322M lung it was 85.9%; with HOP-62 NSCLC, -9.95% (active); in the test with NCI-H460 lung it was 0.213% (active); with HOP-92 NSCLC, -30.9% (active). The growth in the test with NCI-H522 lung was -64.4% (active); with A549/ATCC NSCLC it was 25.5%; in the test on 786-0 renal, 7.91% (active); with COLO 205 colon it was -89.1% (active).

`O=C(c1ccc(Cl)cc1)C1[C@H](c2ccccc2Br)[C@@H](c2ccccc2)NC12C(=O)Nc1ccc(Cl)cc12` (stereo not given in full): the growth with NCI-H23 lung is -22.3% (active); with NCI-H226 lung it was 18.9%; in the test with NCI-H322M lung it was 44.7%; in the test on HOP-62 NSCLC, 38.9%; in the test on NCI-H460 lung, -13.5% (active); in the test on HOP-92 NSCLC, 23%. For the same compound, the growth in the test with NCI-H522 lung was 3.07% (active); with A549/ATCC NSCLC it was 19.8%; with 786-0 renal, 17.6%; in the test on COLO 205 colon it was 8.59% (active).

In the case of `COc1cc(/C=C/C(=O)c2ccc(C(F)(F)F)cc2)ccc1Oc1nc(Nc2ccc(F)cc2)nc(N(C)C)n1`, the growth in the test with NCI-H23 lung is 64.6%; with NCI-H226 lung it was 71.7%; in the test on NCI-H322M lung, 82.8%; in the test on HOP-62 NSCLC, 102%; with NCI-H460 lung it was 82.7%; in the test on HOP-92 NSCLC, 81.5%. Moreover, the growth in the test on NCI-H522 lung was 76.7%; in the test with A549/ATCC NSCLC, 78.7%; in the test on 786-0 renal, 71.8%; in the test with COLO 205 colon it was 134%.

For `N#Cc1c(NC(=O)c2ccc(C(F)(F)F)cc2)sc2c1CCC(O)=C2`, the growth in the test on NCI-H23 lung is 23.9%; in the test with NCI-H226 lung, 46.9%; in the test with NCI-H322M lung, 46.1%; with HOP-62 NSCLC it was 26.3%; in the test with NCI-H460 lung, 14.6%; with HOP-92 NSCLC it was 38.7%. Also, the growth in the test on NCI-H522 lung was 1.61% (active); with A549/ATCC NSCLC, 34.7%; in the test on 786-0 renal, 53.3%; in the test with COLO 205 colon it was 60.9%.

Regarding `CCOc1ccc(Nc2nc3ccccc3nc2Nc2ccc(OCC)cc2)cc1`, the growth in the test with NCI-H23 lung was 55.2%; in the test on NCI-H226 lung it was 85.6%; with NCI-H322M lung it was 71.3%; in the test with HOP-62 NSCLC, 64.9%; with NCI-H460 lung it was 17.2%; with HOP-92 NSCLC, 27.6%. Besides, the growth was 55.9% with NCI-H522 lung, 41.3% in the test on A549/ATCC NSCLC, 32.1% with 786-0 renal and 95.9% with COLO 205 colon.

On to `CC(C)C(=O)Nc1ccc(C(=O)NC(=S)Nc2ccc(C(=O)O)cc2)cc1`, for which the growth in the test on NCI-H23 lung was 101%; in the test on NCI-H226 lung, 95.6%; in the test on NCI-H322M lung it was 105%; with HOP-62 NSCLC, 102%; in the test with NCI-H460 lung, 102%; with HOP-92 NSCLC it was 108%. Moreover, the growth was 90.6% with NCI-H522 lung, 110% in the test with A549/ATCC NSCLC, 102% in the test with 786-0 renal and 105% in the test with COLO 205 colon.

For `CCOC(=O)C(Cc1ccccc1)N1C(=O)/C(=C/N2N=C(c3ccc(OC)cc3)CC2c2ccc3ccccc3c2)SC1=S` (stereo not given), the growth in the test with NCI-H23 lung is -55.5% (active); in the test on NCI-H226 lung it was -41.8% (active); in the test with NCI-H322M lung, 18.2%; with HOP-62 NSCLC, -54.8% (active); in the test on NCI-H460 lung it was -3.96% (active); in the test on HOP-92 NSCLC it was -8.32% (active). Moreover, the growth is 1.04% (active) in the test with NCI-H522 lung, 21.7% in the test on A549/ATCC NSCLC, 13.8% in the test on 786-0 renal and -86% (active) with COLO 205 colon.

As to `COc1cc2c3c(n(CCCn4ccnc4)c(=O)c2cc1OC)-c1nc2c(cc1C3=O)OCO2`, the growth was 20% in the test on NCI-H23 lung; 30.3% in the test on NCI-H226 lung; 71.6% in the test on NCI-H322M lung; 22.7% with HOP-62 NSCLC; 8.7% (active) in the test with NCI-H460 lung; 117% with HOP-92 NSCLC. For the same compound, the growth in the test with NCI-H522 lung was 40.4%; in the test on A549/ATCC NSCLC it was 47.7%; in the test with 786-0 renal, 12.1%; with COLO 205 colon it was 34.2%.

In the case of `COc1cc2c3c(n(CCCN4CCOCC4)c(=O)c2cc1OC)-c1nc2c(cc1C3=O)OCO2`, the growth in the test with NCI-H23 lung was 4.12% (active); in the test on NCI-H226 lung it was 6.34% (active); with NCI-H322M lung it was 41%; in the test on HOP-62 NSCLC, -12.4% (active); with NCI-H460 lung, -15.4% (active); in the test on HOP-92 NSCLC, -2.4% (active). Moreover, the growth with NCI-H522 lung is 39.9%; in the test with A549/ATCC NSCLC it was 19%; with 786-0 renal it was -6.02% (active); in the test on COLO 205 colon, 13%.

Take `COc1ccc(CCN2C(=O)/C(=C/c3csc(C#N)n3)SC2=S)cc1OC`: the growth was 38.5% in the test on NCI-H23 lung; 100% in the test on NCI-H226 lung; 101% in the test on NCI-H322M lung; 111% with HOP-62 NSCLC; 98.4% in the test with NCI-H460 lung; -5.19% (active) in the test with HOP-92 NSCLC. Besides, the growth with NCI-H522 lung is -66.7% (active); in the test on A549/ATCC NSCLC, 95%; with 786-0 renal, 21.1%; in the test with COLO 205 colon it was -27.5% (active).

As for `COc1ccc2nc(Cl)c(-c3cc(-c4ccccc4)nc(N)n3)cc2c1`, the growth was 37.7% in the test with NCI-H23 lung; 27.1% with NCI-H226 lung; 60.7% in the test with NCI-H322M lung; 40.8% in the test on HOP-62 NSCLC; 3.53% (active) in the test on NCI-H460 lung; 48.5% in the test with HOP-92 NSCLC. Further, the growth with NCI-H522 lung is 46.8%; in the test on A549/ATCC NSCLC, 72.7%; in the test on 786-0 renal it was 4.34% (active); in the test on COLO 205 colon, 53.7%.
